In PubChem BioAssay (NCATS):
Inconclusive results are not listed. Where a call stands in place of a potency, no number is given. Unmarked numbers belong to inactive results. Active and inactive are the calls of the source. The call rests on the fitted dose curve; in most records, active means well fitted cell-killing curve with a large enough effect; inconclusive means small, poorly fitted or top-dose-only effect, or effect the other way; inactive means no such curve, though single readings can be large or run the other way.

Legend:
[1] = Viability qHTS for spleen associated tyrosine kinase inhibitor (SYKi) naive MV4-11 cells (AID 1963823); further: nearly all actives have a fitted effect of over 40% in size
Summary of the method: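 Luminescence from CellTiter-Glo, developed 10 min at room temperature, gave viability of MV4-11 cells never exposed to SYK inhibitor. Cells (500/well) had been incubated with compounds for 72 hr under standard culture conditions.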

[2] = Viability qHTS for spleen associated tyrosine kinase inhibitor (SYKi) drug resistant MV4-11 cells (AID 1963824); further: nearly all actives have a fitted effect of over 35% in size
Summary of the method: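 CellTiter-Glo luminescence, read 10 min after reagent addition, reports viability after a 72 hr compound exposure. Cells are an MV4-11 line made resistant to SYK inhibition, seeded at 500 per well onto compound-containing plates.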
Potency means the concentration at half of the fitted maximal effect.

SMILES: CCC/C=C/C(=O)O[C@H]1CC(C)(C)CC2[C@]13[C@H](O)O[C@@]21CCC2[C@@]4(C)CC[C@H](O[C@@H]5O[C@H](C(=O)O)[C@@H](O)[C@H](O[C@@H]6O[C@H](CO)[C@H](O)[C@H](O)[C@H]6O[C@@H]6O[C@@H](C)[C@H](O)[C@@H](O)[C@H]6O[C@@H]6OC[C@](O)(CO)[C@H]6O)[C@H]5O[C@@H]5O[C@H](CO)[C@H](O)[C@H](O)[C@H]5O)C(C)(C)C4CC[C@@]2(C)[C@]1(C)C[C@H]3OC(C)=O (some centres not stated)
- viability (% of control) [1]: 57.2% [at 9.25 µM]
- viability, % of control [2]: 66.3% [at 9.25 µM]

SMILES: Cn1cnc2c(NCc3ccccc3)nc(NCCO)nc21
- Potency [1]: inactive
- Potency [2]: inactive

SMILES: CC1CCC2(OC1)OC1CC3C4CC=C5CC(O)CC(O[C@@H]6OC[C@@H](O)[C@H](O)[C@H]6O)C5(C)C4CCC3(C)C1(O)C2C (some centres not stated)
- Potency [1]: inactive
- Potency [2]: inactive

SMILES: C=C1C(=O)O[C@@H]2C[C@H](C)[C@@H]3CC(=O)[C@H](O)[C@@]3(C)C[C@H]12
- Potency [1]: 9.2 µM (active)
- Potency [2]: 11.6 µM (active)

SMILES: CC(C)=CC[C@H]1O[C@]2(O)C([C@H]3CCC4[C@@]5(C)CC[C@H](O[C@@H]6O[C@H](CO)[C@H](O)[C@H](O[C@@H]7O[C@H](CO)[C@@H](O)[C@H](O)[C@H]7O)[C@H]6O[C@@H]6O[C@@H](C)[C@H](O)[C@@H](O)[C@H]6O)C(C)(C)C5CC[C@@]4(C)[C@]3(C)[C@H]2O)[C@@]1(C)O (some centres not stated)
- viability (% of control) [1]: 84.2% [at 9.25 µM]
- viability, % of control [2]: 80.7% [at 9.25 µM]

SMILES: O=C(O)CCc1cccc(O)c1O[C@@H]1O[C@H](CO)[C@@H](O)[C@H](O)[C@H]1O
- Potency [1]: inactive
- Potency [2]: inactive
